In PubChem BioAssay (NCI):
About 83,000 compounds went through this panel and 20% of them were active in at least one assay; those are over-represented in the sample as a whole.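 Negative percent growth values reflect cell death: -40 means 40% of the cells present at the start died, and -100 means all died.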 Values without a mark were called inactive. Activity calls are given as the source filed them. Rule for the calls: active = growth percent below 10; inactive = the rest.

Legend:
Experiment in all cases: NCI-60 one-dose screen, 48 h (100 = growth as untreated, 0 = no growth, -100 = all killed)
Details in all cases: 10 µM unless noted
SK-MEL-2 melanoma = system: SK-MEL-2 melanoma
EKVX NSCLC = system: EKVX NSCLC
SN12C renal = system: SN12C renal
UO-31 renal = system: UO-31 renal
TK-10 renal = system: TK-10 renal
ACHN renal = system: ACHN renal
CAKI-1 renal = system: CAKI-1 renal
A498 renal = system: A498 renal
CCRF-CEM leukemia = system: CCRF-CEM leukemia
MOLT-4 leukemia = system: MOLT-4 leukemia

`Cc1ccc(NC(=O)c2sc3nc4c(cc3c2N)C(=O)CCC4)cc1Cl` gave a growth (SK-MEL-2 melanoma) of 112%, a growth (EKVX NSCLC) of 86.2% and a growth (SN12C renal) of 119%. It also gave a growth (UO-31 renal) of 111%, a growth (TK-10 renal) of 96.5% and a growth (ACHN renal) of 109%. For the same compound, the growth (CAKI-1 renal) was 85.9%, the growth (A498 renal) was 97.9% and the growth (CCRF-CEM leukemia) was 104%. It also gave a growth (MOLT-4 leukemia) of 108%.

For `O=C1Nc2ccc(Br)cc2/C1=N/c1nc(-c2ccccc2)cs1`, the growth (SK-MEL-2 melanoma) was 88%, the growth (EKVX NSCLC) was 66.8% and the growth (SN12C renal) was 96%. For the same compound, the growth (UO-31 renal) was 63.9%, the growth (TK-10 renal) was 109% and the growth (ACHN renal) was 94.8%. For the same compound, the growth (CAKI-1 renal) was 70.7%, the growth (A498 renal) was 78.9% and the growth (CCRF-CEM leukemia) was 101%. For the same compound, the growth (MOLT-4 leukemia) was 59.2%.

Compound `COc1ccc2c(c1)C1=NN(C(=O)CO)[C@H](c3ccc(OC(F)(F)F)cc3)[C@@H]1CC2` has a growth (SK-MEL-2 melanoma) of 89.5%, a growth (EKVX NSCLC) of 94.3% and a growth (SN12C renal) of 99.6%. The growth (UO-31 renal) was 53.5%, the growth (TK-10 renal) was 162% and the growth (ACHN renal) was 87.9%. For the same compound, the growth (CAKI-1 renal) was 116%, the growth (A498 renal) was 94.4% and the growth (CCRF-CEM leukemia) was 129%. It also gave a growth (MOLT-4 leukemia) of 86.9%.

With `CC(C)[C@@]12C[C@@H](OC(=O)[C@H]3CO3)[C@@](C)(O1)[C@@H]1CC[C@@H](C)[C@H]1[C@@H]2OC(=O)/C=C/c1ccccc1` the growth (SK-MEL-2 melanoma) was 82.4%, the growth (EKVX NSCLC) was 71.9% and the growth (SN12C renal) was 52.5%. The growth (UO-31 renal) was -8.95% (active), the growth (TK-10 renal) was 103% and the growth (ACHN renal) was 23.5%. The growth (CAKI-1 renal) was 46.6%, the growth (A498 renal) was -61.1% (active) and the growth (CCRF-CEM leukemia) was 81.9%. It also gave a growth (MOLT-4 leukemia) of 72.8%.

For `CC(C)(CCc1ccccn1)C(=O)CCCc1ccccn1`, the growth (SK-MEL-2 melanoma) was 98.7%, the growth (EKVX NSCLC) was 105% and the growth (SN12C renal) was 94.8%. It also gave a growth (UO-31 renal) of 85.9%, a growth (TK-10 renal) of 97% and a growth (ACHN renal) of 97.4%. It also gave a growth (CAKI-1 renal) of 98%, a growth (A498 renal) of 96.3% and a growth (CCRF-CEM leukemia) of 84.8%. For the same compound, the growth (MOLT-4 leukemia) was 101%.

Compound `Cn1c(-c2ccccc2)cc(=O)n1-c1ccccc1` has a growth (SK-MEL-2 melanoma) of 121%, a growth (EKVX NSCLC) of 93.7% and a growth (SN12C renal) of 107%. For the same compound, the growth (UO-31 renal) was 101%, the growth (TK-10 renal) was 116% and the growth (ACHN renal) was 109%. The growth (CAKI-1 renal) was 95.6%, the growth (A498 renal) was 89.1% and the growth (CCRF-CEM leukemia) was 91.1%. For the same compound, the growth (MOLT-4 leukemia) was 99.6%.

`COc1ccc(-c2conc2-n2nc(-c3ccccc3)nc2-c2ccccc2)cc1` was tested, and the growth (SK-MEL-2 melanoma) was 103%, the growth (EKVX NSCLC) was 101% and the growth (SN12C renal) was 101%. The growth (UO-31 renal) was 73.2%, the growth (TK-10 renal) was 137% and the growth (ACHN renal) was 97.2%. The growth (CAKI-1 renal) was 83.8%, the growth (A498 renal) was 120% and the growth (CCRF-CEM leukemia) was 106%. For the same compound, the growth (MOLT-4 leukemia) was 99.1%.

With `COc1cc(CN(CCC(O)N2CCCC2=O)Cc2ccc3c(c2)OCO3)cc(OC)c1OC` (stereo not given) the growth (SK-MEL-2 melanoma) was 94.5%, the growth (EKVX NSCLC) was 107% and the growth (SN12C renal) was 105%. The growth (UO-31 renal) was 78.1%, the growth (TK-10 renal) was 112% and the growth (ACHN renal) was 100%. The growth (CAKI-1 renal) was 97.1%, the growth (A498 renal) was 118% and the growth (CCRF-CEM leukemia) was 98.3%. It also gave a growth (MOLT-4 leukemia) of 85.2%.

`Nc1c(C(=O)Nc2ccccc2)sc2nc3c(cc12)C(=O)CCC3` gave a growth (SK-MEL-2 melanoma) of 38.7%, a growth (EKVX NSCLC) of 84.6% and a growth (SN12C renal) of 59.8%. For the same compound, the growth (UO-31 renal) was 71.1%, the growth (TK-10 renal) was 63.6% and the growth (ACHN renal) was 49.7%. For the same compound, the growth (CAKI-1 renal) was 54.7%, the growth (A498 renal) was 37.3% and the growth (CCRF-CEM leukemia) was 16.8%. For the same compound, the growth (MOLT-4 leukemia) was 43.4%.

Compound `C=CCOC(=O)C1=C(C)NC2=C(C(=O)CCC2)C1c1ccc(F)cc1` (stereo not given) has a growth (SK-MEL-2 melanoma) of 101%, a growth (EKVX NSCLC) of 102% and a growth (SN12C renal) of 92.1%. For the same compound, the growth (UO-31 renal) was 76.1%, the growth (TK-10 renal) was 111% and the growth (ACHN renal) was 89.6%. The growth (CAKI-1 renal) was 84.7%, the growth (A498 renal) was 99.3% and the growth (CCRF-CEM leukemia) was 98.1%. For the same compound, the growth (MOLT-4 leukemia) was 93.6%.

`O=C(N/N=C\c1cc(Br)ccc1O)c1ccncc1` was tested, and the growth (SK-MEL-2 melanoma) was 31.4%, the growth (EKVX NSCLC) was 29.6% and the growth (SN12C renal) was 46.5%. The growth (UO-31 renal) was 23.4%, the growth (TK-10 renal) was 43.7% and the growth (ACHN renal) was 27.3%. For the same compound, the growth (CAKI-1 renal) was 24.7%, the growth (A498 renal) was 74.1% and the growth (CCRF-CEM leukemia) was 8.77% (active). For the same compound, the growth (MOLT-4 leukemia) was -10.7% (active).

In the case of `Clc1cc(Cl)cc(-c2cnc3nonc3n2)c1`, the growth (SK-MEL-2 melanoma) is reported as 98.5%, the growth (EKVX NSCLC) is reported as 102% and the growth (SN12C renal) is reported as 99.4%. For the same compound, the growth (UO-31 renal) was 62.3%, the growth (TK-10 renal) was 79.9% and the growth (ACHN renal) was 72.6%. For the same compound, the growth (CAKI-1 renal) was 93.5%, the growth (A498 renal) was 100% and the growth (CCRF-CEM leukemia) was 50.5%. For the same compound, the growth (MOLT-4 leukemia) was 92.9%.

With `C[N+](C)(C)CC(=O)N/N=C\c1ccco1` the growth (SK-MEL-2 melanoma) was 111%, the growth (EKVX NSCLC) was 103% and the growth (SN12C renal) was 106%. It also gave a growth (UO-31 renal) of 82.8%, a growth (TK-10 renal) of 95.2% and a growth (ACHN renal) of 107%. The growth (CAKI-1 renal) was 98%, the growth (A498 renal) was 98.7% and the growth (CCRF-CEM leukemia) was 100%. For the same compound, the growth (MOLT-4 leukemia) was 102%.

`COc1cccc(C2C(C#N)=C(N)Oc3cc4c(cc32)OCO4)c1` (stereo not given) was tested, and the growth (SK-MEL-2 melanoma) was 64.7%, the growth (EKVX NSCLC) was 47.9% and the growth (SN12C renal) was 23.8%. The growth (UO-31 renal) was 39.3%, the growth (TK-10 renal) was 80% and the growth (ACHN renal) was 29.3%. The growth (CAKI-1 renal) was 52.4%, the growth (A498 renal) was 1.43% (active) and the growth (CCRF-CEM leukemia) was 17.4%. It also gave a growth (MOLT-4 leukemia) of 19.4%.
